In all, about 69,000 compounds went through this assay and about 8,600 (12%) showed an effect of 50% or more. What follows is part of a selection rich in strong results, with near analogues and random picks from the rest.

The subject of the test is Plasmodium berghei. Put plainly: Screen against P. berghei liver stage (PbLuc), transformed with Luciferase, at 10uM. Type of test: functional, HepG2. To be noted: tested at 10 uM.
With `CN(C)CCCNC(=O)c1ccccc1NC(=O)c1cc(Cl)ccc1Cl`, the INHIBITION was determined as 27.6%.
Consider `Cc1cncc(Oc2ccc(CO)cc2)n1`, for which the INHIBITION came out at 44.3%.
For `COc1cc(I)c(Cl)cc1C(=O)N(C)CC(C)(C)O`, the INHIBITION is recorded as 29%.
For `O=C(CN1CCC(c2ccnn2CCO)CC1)NCC1CCCCC1` the value was -17.6%; for `CCCn1cc(NC(=O)NCC2CCS(=O)(=O)C2)nn1` (configuration not stated), 16.6%.
Consider `CC(=O)N1CCN(C(=O)CCCc2nnc(-c3ccccc3)o2)CC1`, for which the INHIBITION came out at 28.8%.
Regarding `CNC(=O)[C@H]1C[C@@H]2CN(c3cc(OC)ncn3)C[C@@H]2N1C(C)C`, the INHIBITION is listed as 55.6%.
For `O=C(NCCN1CCCCCC1)c1n[nH]c(=O)c2ccccc12` the value was 4.71%.
For the molecule `Cc1noc(C2CCN(C(=O)Nc3ccc(N(C)C)nc3)CC2)n1`, the INHIBITION was 24.95%.
As for `CC(C)[C@H]1COC(=O)N1CC(=O)N1CCCN(C(=O)c2ccoc2)CC1`, the INHIBITION worked out at 52.1%.
The figure for `Cc1nc(CC(=O)NCCN2CCC(c3ccccc3C)C2)cs1` (configuration not stated) is 42.4%; for `CN(C(=O)c1ccncc1)c1nnc(C2CCOC2)s1` (configuration not stated) it is 1.25%; for `O=C(NCC1CC2(CO1)CN(Cc1cccs1)C2)C1CCC1` (configuration not stated) it is 27.6%.
As to `Cc1cnn(CC2CCCN2C(=O)CCc2c(C)noc2Cl)c1` (configuration not stated), the INHIBITION is recorded as 0%.
For the molecule `COc1cc(F)ccc1C(C(=O)O)N(C)CCN1CCCC1` (configuration not stated), the INHIBITION was 40.9%.
For `O=C(Nc1nc2c(s1)CN(S(=O)(=O)C1CC1)CC2)c1ccc(=O)[nH]c1`, the INHIBITION stood at 31.9%.
The figure for `COc1nc2c(cc1C(=O)N1CC[C@H](CO)[C@@H](O)C1)CCC2` is 61%; for `COc1c(Br)c(C(=O)NC2CCCCC2)nn1C` it is -37.1%; for `Cn1c(=O)[nH]c(=O)c2c1nc1n2CC(c2ccc(Cl)cc2)O1` (configuration not stated) it is 7.92%.
For the molecule `CN1C(=O)CO[C@H]2CN(C(=O)c3ccc4c(c3)CCCC4)C[C@@H]21`, the INHIBITION is given as -3%.
The figure for `Cc1ccccc1C(=O)N1CCCn2nnc(Cn3cccn3)c2C1` is -16.9%.
Turning to `Cc1csc2c(C3CCCN(C(=O)Cn4cncn4)C3)nc(C)n12` (configuration not stated), the INHIBITION is 7.19%.
Consider `O=C(COc1ccc(-n2cccn2)nn1)N1CCCC1`, for which the INHIBITION was found to be -66.4%.
For `Cc1nn(C)c2cn(C(C)C(=O)NCc3ccccn3)nc12` (configuration not stated), the INHIBITION came to 55.7%.
With `CC(C)NC(=O)[C@@H](NC(=O)N1CCN(c2ccc(Cl)cc2)CC1)C(C)C`, the INHIBITION worked out at 65.5%.
With `CC1CCN(S(=O)(=O)N2CCCN(CC3CCCO3)CC2)CC1` (configuration not stated), the INHIBITION is 38%.
The figure for `c1ccc(CN2CCCn3nnc(COc4ccccn4)c3C2)nc1` is 24.9%; for `Cc1cc(C2CCN(S(=O)(=O)N(C)C)CC2)ccn1` it is 9.05%; for `Cn1cc(N2C(=O)CC[C@@H]3[C@H]2CCN3CC2CCOCC2)cn1` it is 8.52%.
On to `CSCC(=O)NC(Cc1ccc(C)cc1)c1ccccn1` (configuration not stated), for which the INHIBITION is 21.3%.
For `Cc1c(C(C)N)cnn1-c1ccccn1` (configuration not stated), the INHIBITION came out at -12.1%.
Regarding `O=C(c1c(O)cnc2ccccc12)N1CCN(CC(F)F)CC1`, the INHIBITION is reported as -32.1%.
For `Nc1nc(CNc2ncnc3c2CCN(Cc2ccoc2)CC3)cs1`, the INHIBITION came out at 51.8%.
For the molecule `COc1cc(N2CCC3(CC(=O)N(Cc4csc(C)n4)C3)C2)ncn1` (configuration not stated), the INHIBITION was 58.4%.
`CCc1cnc(N2CCC3(CC(=O)N(Cc4csc(C)n4)C3)C2)nc1` (configuration not stated): the INHIBITION is listed as 34.4%.
Regarding `COc1cc(CN(C)C(=O)NCC(=O)NC(C)C)ccc1SC`, the INHIBITION is reported as 14.3%.
Take `COc1cc(C(=O)N2CCCS2(=O)=O)cc(Cl)c1OC`: the INHIBITION is 21.1%.
`CC(CCN(C)C)NC(=O)c1cccc(C(F)(F)F)c1F` (configuration not stated): the INHIBITION stood at 66.5%.
Consider `CCc1c(C)nc2n(c1=O)CC(C(=O)Nc1ccccc1C)CS2` (configuration not stated), for which the INHIBITION was 42.4%.
Consider `FC1(F)CCN(Cc2ccncc2)CC12CCN(Cc1ccccn1)C2` (configuration not stated), for which the INHIBITION came out at 48.9%.
The figure for `COC[C@]1(O)CCN(Cc2cnc(N(C)C)nc2)CC1(C)C` is -28.9%; for `CCOCC(=O)N1CSCC1C(=O)N(C)Cc1ccco1` (configuration not stated) it is 17.5%.
The figure for `CNC(=O)CN1CCC2(CCCN(CC3CCOC3)C2)CC1` (configuration not stated) is 8.6%; for `Cc1cccc(-c2nccnc2C2CCN(C)CC2)c1C` it is 54.5%; for `O=C(NCCc1nncn1C1CC1)c1cc2ccccn2c1` it is -22.3%.
As for `CCOc1cncc(N2CCN(c3ccccc3F)CC2)n1`, the INHIBITION is reported as 3.77%.
Take `Cc1cccc(-c2nccn2C2CC(=O)N(C(C)C)C2)n1` (configuration not stated): the INHIBITION amounted to 25.9%.
For `CNC(=O)c1cn2cc(-c3ccccc3Cl)n(CC3CC3)c(=O)c2n1` the value was 33.3%; for `COCC(=O)N1CCOC2(CCCN(c3cnccn3)C2)C1` (configuration not stated), 52.3%.
Regarding `CN(Cc1ccco1)Cc1cncc2c1CCN(Cc1ccoc1)C2`, the INHIBITION came to 38.5%.
As for `CC(C)C[C@H](NCc1cc(O)c2cccc(F)c2n1)C(N)=O`, the INHIBITION came to 3.03%.
With `Cc1cc(-c2ccnn2C)nc(C2CCCN(S(C)(=O)=O)C2)n1` (configuration not stated), the INHIBITION is given as 16.99%.

(Values after ChEMBL document CHEMBL4513216, “Probing the Open Global Health Chemical Diversity Library for Multistage-Active Starting Points for Next-Generation Antimalarials” (ACS Infect Dis, 2020).)
